Values joined by “and” are separate entries in the source; they are usually repeats but may differ in a detail not shown here. Equal entries are not always repeated. Some compounds were tested as several samples or in several runs, with calls that do not always agree. Active and inactive are the calls of the source. Rule for the calls, unless noted: active = hit-call score of the fitted dose curve at least 0.9, where 1 is the maximum; inactive = score below 0.9.

Results on 16 compounds are retold here after PubChem BioAssay (EPA / NIEHS).

The first assay has as its system DIO2 (gene 1734). Briefly: CCTE_GLTED_hDIO2: CCTE's human Deiodinase 2 (DIO2) Inhibition Assay, Great Lakes Toxicology and Ecology Division (GLTED) Lab (AID 2284050; active = hit-call score of the fitted dose curve at least 0.9, where 1 is the maximum). In a few lines: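 Iodide released by human deiodinase 2 over 3 h with test chemical, measured spectrophotometrically via Sandell-Kolthoff cerium/arsenic reaction. Run n=3; inhibition referenced to DMSO.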
One may read the AC50 as the midpoint of the concentration-response curve, whichever way the signal moves. On to `CCCOCC(=Nc1ccc(Cl)cc1C(F)(F)F)n1ccnc1`, for which the AC50 is 2.92 µM (active).
On the same count and under the same terms, for `CCc1cccc(CC)c1N(COC)C(=O)CCl` the value was 61.1 µM (active).
Turning to `CCNc1nc(Cl)nc(NC(C)(C)C#N)n1`, the result was inactive.

System in the next assay: not listed separately
In words: CCTE_Shafer_MEA_dev_network_spike_duration_std: CCTE's Neural Network Formation Assay for Standard Deviation of Network Spike Duration, Shafer Lab (AID 2284052).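 Note: hits are decreases in network spike duration SD versus DMSO vehicle.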 Summed up: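 Read-out is the trapezoidal area-under-the-curve across recordings made on days 5, 7, 9 and 12, fitted in the negative direction against DMSO baseline. Neurons were primary rat cortical cells treated from day 0, with treatment renewed at each feed.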
Turning to `COP(=O)(OC)OC(Br)C(Cl)(Cl)Br` (stereo not drawn), the AC50 is 4.26 µM (active) and 9.92 µM (active).
Consider `CCOP(=S)(OCC)Oc1ccc([N+](=O)[O-])cc1`, for which the compound was called inactive.
For the compound `CCOP(=O)(NC(C)C)Oc1ccc(SC)c(C)c1` (stereo not drawn), the AC50 is 10.1 µM (active) and the call was inactive.
For `CCCSP(=O)(OCC)Oc1ccc(Br)cc1Cl` (stereo not drawn), the compound was classed as inactive.
For `CON=C(C(=O)OC)c1ccccc1CON=C(C)c1cccc(C(F)(F)F)c1`, the AC50 is 642 nM (active) and 886 nM (active).
As for `CC(Oc1cccc(Cl)c1)C(=O)O` (stereo not drawn), the compound was called inactive.
`CCOP(=S)(OCC)Oc1cc(C)nc(C(C)C)n1`: the result was inactive.
Take `CCCSP(=O)(OCC)SCCC`: the result was inactive.
As for `CCOP(=O)(OCC)Oc1cc(C)nc(C(C)C)n1`, the result was inactive.
In the case of `CCOP(=S)(OCC)OC(Cl)C(Cl)(Cl)Cl` (stereo not drawn), the AC50 was 13.9 µM (active) and the compound was classed as inactive.
`S=C1NCCN1`: the result was inactive.
Still for that read-out and setting: for `CCOP(=O)(SC(C)CC)N1CCSC1=O` (stereo not drawn) the value was “inactive”; for `CCCCSP(=O)(SCCCC)SCCCC`, “inactive”.
